Test results as given in paper PMC5540273 (PLoS ONE, 2017).

Key:
Settings in all cases: concentration: 1 μM, replicates: in singlicate; n = 1
INSR = system: INSR
IRAK1 = system: IRAK1
IRAK3 = system: IRAK3
IRAK4 = system: IRAK4
ITK = system: ITK
[1] = system: JAK1(JH1domain-catalytic)
[2] = system: JAK1(JH2domain-pseudokinase)
[3] = system: JAK2(JH1domain-catalytic)
[4] = system: JAK3(JH1domain-catalytic)
JNK1 = system: T1, JNK1
T1 construct: gene MAPK8
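Further: KINOMEscan kinase panel screen.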

For `Nc1nccc2scc(-c3ccc4c(c3)CCN4C(=O)Cc3ccccc3)c12` [GSK2576924], the “%Inh” value (INSR) was 0%, the “%Inh” value (IRAK1) was 0% and the “%Inh” value (IRAK3) was 0%. The “%Inh” value (IRAK4) was 0%, the “%Inh” value (ITK) was 4% and the “%Inh” value [1] was 19%. The “%Inh” value [2] was 0%, the “%Inh” value [3] was 4% and the “%Inh” value [4] was 0%. For the same compound, the “%Inh” value (JNK1) was 0%.
`Cc1nc(N(C)[C@H]2CN(C(=O)CC#N)CC[C@H]2C)c2cc[nH]c2n1` was tested, and the “%Inh” value (INSR) was 0%, the “%Inh” value (IRAK1) was 0% and the “%Inh” value (IRAK3) was 0%. The “%Inh” value (IRAK4) was 0%, the “%Inh” value (ITK) was 5% and the “%Inh” value [1] was 11%. The “%Inh” value [2] was 0%, the “%Inh” value [3] was 69% and the “%Inh” value [4] was 97.6%. For the same compound, the “%Inh” value (JNK1) was 1%.
With `COc1cc(Nc2ccnc3ccc(C(F)(F)F)cc23)cc(OC)c1OC` [GW577382] the “%Inh” value (INSR) was 10%, the “%Inh” value (IRAK1) was 22% and the “%Inh” value (IRAK3) was 6%. For the same compound, the “%Inh” value (IRAK4) was 2%, the “%Inh” value (ITK) was 9% and the “%Inh” value [1] was 8%. The “%Inh” value [2] was 0%, the “%Inh” value [3] was 9% and the “%Inh” value [4] was 100%. For the same compound, the “%Inh” value (JNK1) was 39%.
`COc1cccc(-n2cnc3c(N)ncnc32)c1` [SKF-97416] was tested, and the “%Inh” value (INSR) was 0%, the “%Inh” value (IRAK1) was 38% and the “%Inh” value (IRAK3) was 42%. For the same compound, the “%Inh” value (IRAK4) was 0%, the “%Inh” value (ITK) was 0% and the “%Inh” value [1] was 0%. The “%Inh” value [2] was 58%, the “%Inh” value [3] was 44% and the “%Inh” value [4] was 19%. The “%Inh” value (JNK1) was 0%.
With `C[C@@H]1CC[C@H](C(=O)NC2CCCCC2)CN1c1cc(-c2ccc3c(N)n[nH]c3c2)nc(N)n1` [GSK2291363] the “%Inh” value (INSR) was 10%, the “%Inh” value (IRAK1) was 34% and the “%Inh” value (IRAK3) was 0%. For the same compound, the “%Inh” value (IRAK4) was 28%, the “%Inh” value (ITK) was 22% and the “%Inh” value [1] was 7%. For the same compound, the “%Inh” value [2] was 11%, the “%Inh” value [3] was 9% and the “%Inh” value [4] was 0%. The “%Inh” value (JNK1) was 34%.
For `Nc1n[nH]c2ncc(-c3ccccc3)cc12` [SB-517081], the “%Inh” value (INSR) was 18%, the “%Inh” value (IRAK1) was 49% and the “%Inh” value (IRAK3) was 3%. The “%Inh” value (IRAK4) was 22%, the “%Inh” value (ITK) was 19% and the “%Inh” value [1] was 4%. The “%Inh” value [2] was 34%, the “%Inh” value [3] was 55% and the “%Inh” value [4] was 0%. For the same compound, the “%Inh” value (JNK1) was 38%.
With `CCCNC(=O)Nc1ccc(Oc2ncnc3ccn(C)c23)cc1` the “%Inh” value (INSR) was 31%, the “%Inh” value (IRAK1) was 16% and the “%Inh” value (IRAK3) was 0%. For the same compound, the “%Inh” value (IRAK4) was 15%, the “%Inh” value (ITK) was 5% and the “%Inh” value [1] was 17%. For the same compound, the “%Inh” value [2] was 0%, the “%Inh” value [3] was 1% and the “%Inh” value [4] was 0%. The “%Inh” value (JNK1) was 0%.
`COc1ccc(CNC(=O)NC2CCN(c3ccnc(Nc4ccc(F)cc4)n3)C2)cc1` (stereo not shown) [GSK1379706] was tested, and the “%Inh” value (INSR) was 17%, the “%Inh” value (IRAK1) was 45% and the “%Inh” value (IRAK3) was 0%. The “%Inh” value (IRAK4) was 0%, the “%Inh” value (ITK) was 8% and the “%Inh” value [1] was 13%. The “%Inh” value [2] was 0%, the “%Inh” value [3] was 39% and the “%Inh” value [4] was 0%. For the same compound, the “%Inh” value (JNK1) was 19%.
With `COC(=O)c1c(-c2ccccc2)c2cc(Br)ccc2c(=O)n1Cc1ccc(NC(=O)CCC(=O)O)cc1` the “%Inh” value (INSR) was 8%, the “%Inh” value (IRAK1) was 8% and the “%Inh” value (IRAK3) was 25%. The “%Inh” value (IRAK4) was 16%, the “%Inh” value (ITK) was 12% and the “%Inh” value [1] was 5%. The “%Inh” value [2] was 0%, the “%Inh” value [3] was 0% and the “%Inh” value [4] was 0%. For the same compound, the “%Inh” value (JNK1) was 99%.
With `Cc1ccccc1COc1cc(-n2cnc3cc(Cl)ccc32)sc1C(N)=O` [GW813349] the “%Inh” value (INSR) was 3%, the “%Inh” value (IRAK1) was 22% and the “%Inh” value (IRAK3) was 3%. For the same compound, the “%Inh” value (IRAK4) was 17%, the “%Inh” value (ITK) was 13% and the “%Inh” value [1] was 0%. For the same compound, the “%Inh” value [2] was 20%, the “%Inh” value [3] was 17% and the “%Inh” value [4] was 0%. For the same compound, the “%Inh” value (JNK1) was 24%.
With `COc1cc2ncn(-c3cc(OCc4ccncc4)c(C(N)=O)s3)c2cc1OC` [GSK336313] the “%Inh” value (INSR) was 1%, the “%Inh” value (IRAK1) was 8% and the “%Inh” value (IRAK3) was 0%. For the same compound, the “%Inh” value (IRAK4) was 0%, the “%Inh” value (ITK) was 4% and the “%Inh” value [1] was 6%. For the same compound, the “%Inh” value [2] was 0%, the “%Inh” value [3] was 0% and the “%Inh” value [4] was 0%. For the same compound, the “%Inh” value (JNK1) was 0%.
In the case of `COc1cc2ncn(-c3cc(OCCCc4ccccc4)c(C(N)=O)s3)c2cc1OC` [GSK205189], the “%Inh” value (INSR) is reported as 13%, the “%Inh” value (IRAK1) is reported as 0% and the “%Inh” value (IRAK3) is reported as 7%. The “%Inh” value (IRAK4) was 0%, the “%Inh” value (ITK) was 5% and the “%Inh” value [1] was 0%. The “%Inh” value [2] was 0%, the “%Inh” value [3] was 1% and the “%Inh” value [4] was 0%. The “%Inh” value (JNK1) was 15%.
With `COc1cc(Nc2nccc(N3CCC(NC(=O)C4COc5ccccc5O4)C3)n2)cc(OC)c1OC` (stereo not shown) [GSK1379761] the “%Inh” value (INSR) was 0%, the “%Inh” value (IRAK1) was 61% and the “%Inh” value (IRAK3) was 76%. The “%Inh” value (IRAK4) was 0%, the “%Inh” value (ITK) was 4% and the “%Inh” value [1] was 7%. For the same compound, the “%Inh” value [2] was 21%, the “%Inh” value [3] was 98.5% and the “%Inh” value [4] was 55%. The “%Inh” value (JNK1) was 20%.
For `Cc1nn2c(=O)cc(N3CCOCC3)nc2n1Cc1cccc(Cl)c1Cl` [GSK2342769], the “%Inh” value (INSR) was 0%, the “%Inh” value (IRAK1) was 75% and the “%Inh” value (IRAK3) was 16%. The “%Inh” value (IRAK4) was 16%, the “%Inh” value (ITK) was 14% and the “%Inh” value [1] was 10%. The “%Inh” value [2] was 0%, the “%Inh” value [3] was 6% and the “%Inh” value [4] was 0%. For the same compound, the “%Inh” value (JNK1) was 10%.
With `COC(=O)c1c(-c2ccccc2)c2cc(C)ccc2c(=O)n1Cc1ccccc1` the “%Inh” value (INSR) was 1%, the “%Inh” value (IRAK1) was 21% and the “%Inh” value (IRAK3) was 0%. The “%Inh” value (IRAK4) was 20%, the “%Inh” value (ITK) was 1% and the “%Inh” value [1] was 0%. The “%Inh” value [2] was 0%, the “%Inh” value [3] was 0% and the “%Inh” value [4] was 0%. The “%Inh” value (JNK1) was 44%.
For `Nc1ncnc2c1ncn2-c1cccc(F)c1` [SKF-97560], the “%Inh” value (INSR) was 9%, the “%Inh” value (IRAK1) was 33% and the “%Inh” value (IRAK3) was 0%. The “%Inh” value (IRAK4) was 30%, the “%Inh” value (ITK) was 6% and the “%Inh” value [1] was 10%. For the same compound, the “%Inh” value [2] was 12%, the “%Inh” value [3] was 39% and the “%Inh” value [4] was 55%. The “%Inh” value (JNK1) was 38%.
With `O=c1cc(N2CCOCC2)nc2n(Cc3ccc(F)c(Cl)c3)ccn12` [GSK2297099] the “%Inh” value (INSR) was 23%, the “%Inh” value (IRAK1) was 10% and the “%Inh” value (IRAK3) was 0%. For the same compound, the “%Inh” value (IRAK4) was 16%, the “%Inh” value (ITK) was 1% and the “%Inh” value [1] was 19%. For the same compound, the “%Inh” value [2] was 0%, the “%Inh” value [3] was 100% and the “%Inh” value [4] was 0%. The “%Inh” value (JNK1) was 21%.
`O=C(Nc1n[nH]c2cc(-c3ccccc3F)ccc12)C1CC1` [SB-733371] was tested, and the “%Inh” value (INSR) was 0%, the “%Inh” value (IRAK1) was 0% and the “%Inh” value (IRAK3) was 0%. The “%Inh” value (IRAK4) was 0%, the “%Inh” value (ITK) was 0% and the “%Inh” value [1] was 0%. For the same compound, the “%Inh” value [2] was 17%, the “%Inh” value [3] was 27% and the “%Inh” value [4] was 0%. The “%Inh” value (JNK1) was 33%.
`Fc1cccc(CSc2nnc(-c3ccc4c(c3)CCO4)o2)c1` was tested, and the “%Inh” value (INSR) was 23%, the “%Inh” value (IRAK1) was 21% and the “%Inh” value (IRAK3) was 6%. For the same compound, the “%Inh” value (IRAK4) was 100%, the “%Inh” value (ITK) was 16% and the “%Inh” value [1] was 11%. The “%Inh” value [2] was 0%, the “%Inh” value [3] was 0% and the “%Inh” value [4] was 3%. For the same compound, the “%Inh” value (JNK1) was 8%.
